Key:
Assay in all cases: PBM; 200 nM protein, PBS
Conditions in all cases: dsDNA, one strand shown
SHOX [1] = molecular target: SHOX (Homo sapiens, UniProt O15266 103-189)
SHOX [2] = molecular target: SHOX (Homo sapiens, UniProt O15266 103-189, R173C)
HOXD13 [3] = molecular target: HOXD13 (Homo sapiens, UniProt P35453 263-343, T313R)
HOXD13 [4] = molecular target: HOXD13 (Homo sapiens, UniProt P35453 263-343)
HOXD13 [5] = molecular target: HOXD13 (Homo sapiens, UniProt P35453 263-343, T313A)
HOXC10 = HOXC10 (Homo sapiens, UniProt Q9NYD6 254-340, K271E)
ALX3 [6] = molecular target: ALX3 (Homo sapiens, UniProt O95076 139-225, N203Q)
ALX3 [7] = molecular target: ALX3 (Homo sapiens, UniProt O95076 139-225)
ALX3 [8] = molecular target: ALX3 (Homo sapiens, UniProt O95076 139-225, L168Q)
ALX3 [9] = molecular target: ALX3 (Homo sapiens, UniProt O95076 139-225, L168V)
ALX3 [10] = molecular target: ALX3 (Homo sapiens, UniProt O95076 139-225, N203S)
VAX1 [11] = molecular target: VAX1 (Homo sapiens, UniProt Q5SQQ9 86-172)
VAX1 [12] = molecular target: VAX1 (Homo sapiens, UniProt Q5SQQ9 86-172, T142I)
VAX1 [13] = molecular target: VAX1 (Homo sapiens, UniProt Q5SQQ9 86-172, K157R)
PITX2 = PITX2 (Homo sapiens, UniProt Q99697 72-157)
HOXC9 = HOXC9 (Homo sapiens, UniProt P31274 178-260, R222W)
ALX1 [14] = molecular target: ALX1 (Homo sapiens, UniProt Q15699 118-204, L144V)
ALX1 [15] = molecular target: ALX1 (Homo sapiens, UniProt Q15699 118-204, L144R)
ALX1 [16] = molecular target: ALX1 (Homo sapiens, UniProt Q15699 118-204)
Sequence of ALX1 (Homo sapiens, UniProt Q15699 118-204) (Q15699 118-204): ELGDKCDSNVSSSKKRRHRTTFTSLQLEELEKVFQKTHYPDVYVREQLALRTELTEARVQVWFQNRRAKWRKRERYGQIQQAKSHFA

Sequence of SHOX (Homo sapiens, UniProt O15266 103-189) (O15266 103-189): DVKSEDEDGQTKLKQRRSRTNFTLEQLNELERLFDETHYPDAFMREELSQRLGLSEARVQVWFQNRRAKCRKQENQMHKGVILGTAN
Sequence of HOXD13 (Homo sapiens, UniProt P35453 263-343, T313R) (P35453 263-343 T313R): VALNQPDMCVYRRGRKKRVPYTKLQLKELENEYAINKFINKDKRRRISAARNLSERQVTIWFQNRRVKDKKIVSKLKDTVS
Sequence of HOXD13 (Homo sapiens, UniProt P35453 263-343) (P35453 263-343): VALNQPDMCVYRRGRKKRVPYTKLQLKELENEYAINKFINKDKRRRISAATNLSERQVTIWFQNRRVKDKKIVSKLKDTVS
Sequence of ALX3 (Homo sapiens, UniProt O95076 139-225, L168Q) (O95076 139-225 L168Q): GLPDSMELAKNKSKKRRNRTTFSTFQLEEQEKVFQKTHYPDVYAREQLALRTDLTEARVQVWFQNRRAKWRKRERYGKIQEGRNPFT
Sequence of ALX3 (Homo sapiens, UniProt O95076 139-225, N203S) (O95076 139-225 N203S): as the sequence (O95076 139-225 L168Q) above, with Q30L, N65S counted along it
Sequence of ALX3 (Homo sapiens, UniProt O95076 139-225, N203Q) (O95076 139-225 N203Q): as the sequence (O95076 139-225 L168Q) above, with Q30L, N65Q counted along it
Sequence of ALX3 (Homo sapiens, UniProt O95076 139-225) (O95076 139-225): as the sequence (O95076 139-225 L168Q) above, with Q30L counted along it
Sequence of ALX3 (Homo sapiens, UniProt O95076 139-225, L168V) (O95076 139-225 L168V): as the sequence (O95076 139-225 L168Q) above, with Q30V counted along it
Sequence of SHOX (Homo sapiens, UniProt O15266 103-189, R173C) (O15266 103-189 R173C): as the sequence (O15266 103-189) above, with R71C counted along it
Sequence of HOXD13 (Homo sapiens, UniProt P35453 263-343, T313A) (P35453 263-343 T313A): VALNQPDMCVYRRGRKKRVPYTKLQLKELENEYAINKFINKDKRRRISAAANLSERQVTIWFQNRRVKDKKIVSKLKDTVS
Sequence of VAX1 (Homo sapiens, UniProt Q5SQQ9 86-172, K157R) (Q5SQQ9 86-172 K157R): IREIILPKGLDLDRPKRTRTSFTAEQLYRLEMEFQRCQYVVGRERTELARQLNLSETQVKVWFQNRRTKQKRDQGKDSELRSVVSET
Sequence of VAX1 (Homo sapiens, UniProt Q5SQQ9 86-172) (Q5SQQ9 86-172): as the sequence (Q5SQQ9 86-172 K157R) above, with R72K counted along it
Sequence of VAX1 (Homo sapiens, UniProt Q5SQQ9 86-172, T142I) (Q5SQQ9 86-172 T142I): as the sequence (Q5SQQ9 86-172 K157R) above, with T57I, R72K counted along it
Sequence of ALX1 (Homo sapiens, UniProt Q15699 118-204, L144V) (Q15699 118-204 L144V): as the sequence (Q15699 118-204) above, with L27V counted along it
Sequence of ALX1 (Homo sapiens, UniProt Q15699 118-204, L144R) (Q15699 118-204 L144R): as the sequence (Q15699 118-204) above, with L27R counted along it
Sequence of HOXC10 (Q9NYD6 254-340 K271E): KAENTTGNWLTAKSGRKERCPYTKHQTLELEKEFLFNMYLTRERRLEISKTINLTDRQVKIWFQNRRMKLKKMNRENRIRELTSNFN
Sequence of HOXC9 (P31274 178-260 R222W): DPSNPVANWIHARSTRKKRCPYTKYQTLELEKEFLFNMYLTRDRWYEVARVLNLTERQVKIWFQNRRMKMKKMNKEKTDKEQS

Sequence: GCCGGGGA
- binding signal (SHOX [1]): 7.02 upbm affinity estimate (log intensity, higher = more binding, comparable within an allelic series)
- binding signal (SHOX [2]): 7.11 upbm affinity estimate (log intensity, higher = more binding, comparable within an allelic series)

Sequence: GCCCAAGC
- binding signal (SHOX [1]): 7.26 upbm affinity estimate (log intensity, higher = more binding, comparable within an allelic series)
- binding signal (SHOX [2]): 7.23 upbm affinity estimate (log intensity, higher = more binding, comparable within an allelic series)

Sequence: GACAGCCC
- binding signal (SHOX [1]): 7.16 upbm affinity estimate (log intensity, higher = more binding, comparable within an allelic series)
- binding signal (SHOX [2]): 7.16 upbm affinity estimate (log intensity, higher = more binding, comparable within an allelic series)

Sequence: AGGGCAGC
- binding signal (SHOX [1]): 6.98 upbm affinity estimate (log intensity, higher = more binding, comparable within an allelic series)
- binding signal (HOXD13 [3]): 9.54 upbm affinity estimate (log intensity, higher = more binding, comparable within an allelic series)
- binding signal (SHOX [2]): 7.18 upbm affinity estimate (log intensity, higher = more binding, comparable within an allelic series)
- binding signal (HOXD13 [4]): 9.49 upbm affinity estimate (log intensity, higher = more binding, comparable within an allelic series)
- binding signal (HOXD13 [5]): 9.66 upbm affinity estimate (log intensity, higher = more binding, comparable within an allelic series)

Sequence: CCCAGCGC
- binding signal (SHOX [1]): 7.21 upbm affinity estimate (log intensity, higher = more binding, comparable within an allelic series)
- binding signal (HOXD13 [3]): 9.41 upbm affinity estimate (log intensity, higher = more binding, comparable within an allelic series)
- binding signal (SHOX [2]): 7.13 upbm affinity estimate (log intensity, higher = more binding, comparable within an allelic series)
- binding signal (HOXD13 [4]): 9.38 upbm affinity estimate (log intensity, higher = more binding, comparable within an allelic series)
- binding signal (HOXD13 [5]): 9.56 upbm affinity estimate (log intensity, higher = more binding, comparable within an allelic series)

Sequence: CTCCGAAC
- binding signal (SHOX [1]): 7.18 upbm affinity estimate (log intensity, higher = more binding, comparable within an allelic series)
- binding signal (SHOX [2]): 7.23 upbm affinity estimate (log intensity, higher = more binding, comparable within an allelic series)

Sequence: AATTAGGC
- binding signal (SHOX [1]): 11.6 upbm affinity estimate (log intensity, higher = more binding, comparable within an allelic series)
- binding signal (SHOX [2]): 9.07 upbm affinity estimate (log intensity, higher = more binding, comparable within an allelic series)

Sequence: AGGGAAAC
- binding signal (SHOX [1]): 7.15 upbm affinity estimate (log intensity, higher = more binding, comparable within an allelic series)
- binding signal (SHOX [2]): 7.22 upbm affinity estimate (log intensity, higher = more binding, comparable within an allelic series)

Sequence: GCCAGGGA
- binding signal (SHOX [1]): 7.22 upbm affinity estimate (log intensity, higher = more binding, comparable within an allelic series)
- binding signal (SHOX [2]): 7.13 upbm affinity estimate (log intensity, higher = more binding, comparable within an allelic series)

Sequence: CTTGGCCC
- binding signal (SHOX [1]): 7.14 upbm affinity estimate (log intensity, higher = more binding, comparable within an allelic series)
- binding signal (SHOX [2]): 7.2 upbm affinity estimate (log intensity, higher = more binding, comparable within an allelic series)

Sequence: ACCCGGAC
- binding signal (SHOX [1]): 7.09 upbm affinity estimate (log intensity, higher = more binding, comparable within an allelic series)
- binding signal (SHOX [2]): 7.17 upbm affinity estimate (log intensity, higher = more binding, comparable within an allelic series)

Sequence: CCCACTCG
- binding signal (SHOX [1]): 7.04 upbm affinity estimate (log intensity, higher = more binding, comparable within an allelic series)
- binding signal (SHOX [2]): 7.12 upbm affinity estimate (log intensity, higher = more binding, comparable within an allelic series)

Sequence: AGTTTATG
- binding signal (SHOX [1]): 8.25 upbm affinity estimate (log intensity, higher = more binding, comparable within an allelic series)
- binding signal (HOXD13 [3]): 10.7 upbm affinity estimate (log intensity, higher = more binding, comparable within an allelic series)
- binding signal (HOXD13 [4]): 11.9 upbm affinity estimate (log intensity, higher = more binding, comparable within an allelic series)
- binding signal (HOXC10): 11.1 upbm affinity estimate (log intensity, higher = more binding, comparable within an allelic series)
- binding signal (HOXD13 [5]): 11.5 upbm affinity estimate (log intensity, higher = more binding, comparable within an allelic series)

Sequence: CCTGGGGC
- binding signal (SHOX [1]): 7.08 upbm affinity estimate (log intensity, higher = more binding, comparable within an allelic series)
- binding signal (ALX3 [6]): 7.67 upbm affinity estimate (log intensity, higher = more binding, comparable within an allelic series)
- binding signal (SHOX [2]): 7.09 upbm affinity estimate (log intensity, higher = more binding, comparable within an allelic series)
- binding signal (ALX3 [7]): 7.69 upbm affinity estimate (log intensity, higher = more binding, comparable within an allelic series)
- binding signal (ALX3 [8]): 7.69 upbm affinity estimate (log intensity, higher = more binding, comparable within an allelic series)
- binding signal (ALX3 [9]): 7.65 upbm affinity estimate (log intensity, higher = more binding, comparable within an allelic series)
- binding signal (ALX3 [10]): 7.61 upbm affinity estimate (log intensity, higher = more binding, comparable within an allelic series)

Sequence: AGCCGCCG
- binding signal (SHOX [1]): 7.12 upbm affinity estimate (log intensity, higher = more binding, comparable within an allelic series)
- binding signal (HOXD13 [3]): 9.48 upbm affinity estimate (log intensity, higher = more binding, comparable within an allelic series)
- binding signal (SHOX [2]): 7.19 upbm affinity estimate (log intensity, higher = more binding, comparable within an allelic series)
- binding signal (HOXD13 [4]): 9.52 upbm affinity estimate (log intensity, higher = more binding, comparable within an allelic series)
- binding signal (HOXD13 [5]): 9.57 upbm affinity estimate (log intensity, higher = more binding, comparable within an allelic series)

Sequence: GAACGCGC
- binding signal (SHOX [1]): 7.22 upbm affinity estimate (log intensity, higher = more binding, comparable within an allelic series)
- binding signal (SHOX [2]): 7.23 upbm affinity estimate (log intensity, higher = more binding, comparable within an allelic series)

Sequence: GGACGTCC
- binding signal (SHOX [1]): 7.52 upbm affinity estimate (log intensity, higher = more binding, comparable within an allelic series)
- binding signal (ALX3 [6]): 7.88 upbm affinity estimate (log intensity, higher = more binding, comparable within an allelic series)
- binding signal (SHOX [2]): 7.3 upbm affinity estimate (log intensity, higher = more binding, comparable within an allelic series)
- binding signal (ALX3 [7]): 7.9 upbm affinity estimate (log intensity, higher = more binding, comparable within an allelic series)
- binding signal (VAX1 [11]): 7.88 upbm affinity estimate (log intensity, higher = more binding, comparable within an allelic series)
- binding signal (ALX3 [8]): 7.79 upbm affinity estimate (log intensity, higher = more binding, comparable within an allelic series)
- binding signal (ALX3 [9]): 7.85 upbm affinity estimate (log intensity, higher = more binding, comparable within an allelic series)
- binding signal (VAX1 [12]): 7.46 upbm affinity estimate (log intensity, higher = more binding, comparable within an allelic series)
- binding signal (ALX3 [10]): 7.79 upbm affinity estimate (log intensity, higher = more binding, comparable within an allelic series)
- binding signal (VAX1 [13]): 7.64 upbm affinity estimate (log intensity, higher = more binding, comparable within an allelic series)

Sequence: CTCTCCTC
- binding signal (SHOX [1]): 7.22 upbm affinity estimate (log intensity, higher = more binding, comparable within an allelic series)
- binding signal (SHOX [2]): 7.21 upbm affinity estimate (log intensity, higher = more binding, comparable within an allelic series)

Sequence: GCGTTAAA
- binding signal (SHOX [1]): 8.14 upbm affinity estimate (log intensity, higher = more binding, comparable within an allelic series)
- binding signal (SHOX [2]): 7.56 upbm affinity estimate (log intensity, higher = more binding, comparable within an allelic series)

Sequence: CCGCGGCC
- binding signal (SHOX [1]): 7.18 upbm affinity estimate (log intensity, higher = more binding, comparable within an allelic series)
- binding signal (SHOX [2]): 7.17 upbm affinity estimate (log intensity, higher = more binding, comparable within an allelic series)

Sequence: CCACCTCG
- binding signal (SHOX [1]): 7.13 upbm affinity estimate (log intensity, higher = more binding, comparable within an allelic series)
- binding signal (SHOX [2]): 7.18 upbm affinity estimate (log intensity, higher = more binding, comparable within an allelic series)

Sequence: CGGGGCCA
- binding signal (SHOX [1]): 6.97 upbm affinity estimate (log intensity, higher = more binding, comparable within an allelic series)
- binding signal (SHOX [2]): 7.1 upbm affinity estimate (log intensity, higher = more binding, comparable within an allelic series)

Sequence: GCGGCGGA
- binding signal (SHOX [1]): 7.1 upbm affinity estimate (log intensity, higher = more binding, comparable within an allelic series)
- binding signal (SHOX [2]): 7.11 upbm affinity estimate (log intensity, higher = more binding, comparable within an allelic series)

Sequence: TATTAGGA
- binding signal (SHOX [1]): 10.1 upbm affinity estimate (log intensity, higher = more binding, comparable within an allelic series)
- binding signal (PITX2): 9.87 upbm affinity estimate (log intensity, higher = more binding, comparable within an allelic series)

Sequence: ATATTAAA
- binding signal (SHOX [1]): 9.92 upbm affinity estimate (log intensity, higher = more binding, comparable within an allelic series)
- binding signal (ALX3 [6]): 8.59 upbm affinity estimate (log intensity, higher = more binding, comparable within an allelic series)
- binding signal (HOXD13 [3]): 10.7 upbm affinity estimate (log intensity, higher = more binding, comparable within an allelic series)
- binding signal (HOXC9): 11.1 upbm affinity estimate (log intensity, higher = more binding, comparable within an allelic series)
- binding signal (ALX3 [10]): 8.68 upbm affinity estimate (log intensity, higher = more binding, comparable within an allelic series)

Sequence: AGGGTCGG
- binding signal (SHOX [1]): 7.15 upbm affinity estimate (log intensity, higher = more binding, comparable within an allelic series)
- binding signal (SHOX [2]): 7.14 upbm affinity estimate (log intensity, higher = more binding, comparable within an allelic series)

Sequence: CAGCCGCG
- binding signal (SHOX [1]): 7.08 upbm affinity estimate (log intensity, higher = more binding, comparable within an allelic series)
- binding signal (ALX1 [14]): 6.48 upbm affinity estimate (log intensity, higher = more binding, comparable within an allelic series)
- binding signal (ALX3 [6]): 7.74 upbm affinity estimate (log intensity, higher = more binding, comparable within an allelic series)
- binding signal (SHOX [2]): 7.07 upbm affinity estimate (log intensity, higher = more binding, comparable within an allelic series)
- binding signal (ALX1 [15]): 6.44 upbm affinity estimate (log intensity, higher = more binding, comparable within an allelic series)
- binding signal (ALX3 [7]): 7.7 upbm affinity estimate (log intensity, higher = more binding, comparable within an allelic series)
- binding signal (VAX1 [11]): 7 upbm affinity estimate (log intensity, higher = more binding, comparable within an allelic series)
- binding signal (ALX3 [8]): 7.68 upbm affinity estimate (log intensity, higher = more binding, comparable within an allelic series)
- binding signal (ALX3 [9]): 7.67 upbm affinity estimate (log intensity, higher = more binding, comparable within an allelic series)
- binding signal (VAX1 [12]): 7.24 upbm affinity estimate (log intensity, higher = more binding, comparable within an allelic series)
- binding signal (ALX1 [16]): 6.47 upbm affinity estimate (log intensity, higher = more binding, comparable within an allelic series)
- binding signal (ALX3 [10]): 7.74 upbm affinity estimate (log intensity, higher = more binding, comparable within an allelic series)
- binding signal (VAX1 [13]): 7.13 upbm affinity estimate (log intensity, higher = more binding, comparable within an allelic series)

Source: publication PMC11006913
